Bioassay records: PubChem BioAssay, National Center for Advancing Translational Sciences (NCATS)
The list is not random: actives were taken first. Their share in the collection is about 17%.
ATXN2 expr inh: Primary qHTS for Inhibitors of ATXN expression; HEK-293 ATXN2-luciferase reporter, luminescence, 24 h; Potency, µM (titrated, usually from 57 µM), for inactives: at the top dose activity change, negative = inhibition, hits mostly inhibitors; hit rate 0.72% among 360,000; note: % is set by controls: 0 for no effect and ±100 for the full control effect; nearly all actives have a fitted effect of over 55% in size
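qHTS (up to 57 uM final) was run with 24 h compound exposure of reporter cells at 37 °C. Each well was multiplexed: SteadyGlo luminescence measured ATXN2-luciferase expression after a fluorogenic Gly-Phe-AFC viability readout (25 uM final).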
TDP1 cell noCPT: qHTS for Inhibitors of human tyrosyl-DNA phosphodiesterase 1 (TDP1): qHTS in cells in absence of CPT | DT40 Tdp1-/- hTDP1 cells, no CPT, ATP luminescence, 48 h | Potency, µM (series often up to 46.2 µM), inactives show top-dose activity change, negative = growth inhibition, actives largely listed as inhibitors | hit rate 15% among 420,000 | AID 686978, 2013; note: % is set by controls: 0 for no effect and ±100 for the full control effect; nearly all actives have a fitted effect of over 55% in size
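Seeded 400 DT40-hTDP1 cells/well (vehicle DMSO, no 20 nM CPT); pinned compounds; ≥48 hr at 37 °C; CellTiter-Glo luminescence as viability measure.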
TGFb inhibitor: qHTS for Inhibitors of TGF-b. Potency, µM (series often up to 46.1 µM), for the others: at the highest dose activity, negative = inhibition, actives largely listed as inhibitors. hit rate 1.2% among 410,000. HepG2 CAGA-GFP TGF-b/SMAD3 reporter, GFP fluorescence, 18 h; TGF-beta stimulated, 500 pg/mL final. AID 588855, 2011; note: % is set by controls: 0 for no effect and ±100 for the full control effect; nearly all actives have a fitted effect of over 65% in size
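Smad-responsive CAGA-GFP expression was quantified in HEPG2 cells exposed to compounds and 500 pg/mL final TGF-beta for 18 h at 37 degrees C; unstimulated wells defined full inhibition.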
S2 tox: Viability Counterscreen for Primary qHTS for Inhibitors of ATXN expression. S2 cells (HEK-293 line with an ATXN2-luciferase reporter) viability, CellTiter-Fluor protease fluorescence, 24 h. hit rate 0.49% among 400,000. Potency, µM (highest dose often 56.7 µM), hits mostly cytotoxic; note: nearly all actives have a fitted effect of over 40% in size
HepG2 viability: qHTS for Inhibitors of TGF-b: Cytotox Counterscreen; Potency, µM (titrated, usually from 46.1 µM), inactives show at the highest dose activity change, negative = cytotoxicity, most hits filed as cytotoxic; HepG2 CAGA-GFP viability, ATP luminescence, 18 h; hit rate 0.76% among 410,000
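CellTiter-Glo luminescence gave cytotoxicity after 18 hours at 37 degrees C. The cells were HepG2 CAGA-GFP in 1% FBS DMEM, stimulated with 500 pg/mL TGF-beta after compound addition. %Activity was normalised to no-cell wells (complete cell-killing) and DMSO (no toxicity), and curves were fitted and classified.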
DT40 TDP1 CPT: qHTS for Inhibitors of human tyrosyl-DNA phosphodiesterase 1 (TDP1): qHTS in cells in presence of CPT; chicken DT40 Tdp1-/-;hTDP1 cells + 20 nM CPT, ATP luminescence, 48 h; Potency, µM (top dose mostly 46.2 µM), for inactives: at the top dose activity change, negative = growth inhibition, most hits filed as inhibitors; hit rate 12% among 420,000; AID 686979, 2013; note: % is set by controls: 0 for no effect and ±100 for the full control effect; nearly all actives have a fitted effect of over 55% in size
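Chicken DT40 Tdp1-/- cells complemented with human TDP1, 400 cells/well, exposed to compounds plus 20 nM camptothecin for at least 48 h at 37 C; viability read as ATP content by CellTiter-Glo luminescence.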
Starred values were filed as active, the others as inactive; [ ] = dose if it differs, or a comment. Calls come from the whole dose curve; as a rule, active = well fitted curve in the direction sought with a large enough effect; inconclusive = small, poorly fitted or top-dose-only effect, or another doubt; inactive = no such curve, though single readings can be large; an effect the other way counts as inactive or inconclusive. Potency is the fitted concentration of half-maximal effect.

Results for CCOC(=O)C1=C[C@@H](C2CCCCC2)N(S(=O)(=O)c2ccc([N+](=O)[O-])cc2)[C@H]1c1ccccc1 ?
ATXN2 expr inh: -19%; TDP1 cell noCPT: inconclusive; TGFb inhibitor: inconclusive; S2 tox: inconclusive; HepG2 viability: -10%; DT40 TDP1 CPT: 21µM*

Results for O=C(NC1CC1)c1ccc2nc(-c3ccco3)c(-c3ccco3)nc2c1 ?
TDP1 cell noCPT: 13µM*; TGFb inhibitor: -16%; HepG2 viability: -12%; DT40 TDP1 CPT: inconclusive

How did O=S(=O)(NCc1cn2ccsc2n1)c1ccc2c(c1)OCCO2 do in these assays?
ATXN2 expr inh: 1%; TDP1 cell noCPT: 23µM*; TGFb inhibitor: -20%; S2 tox: inactive; HepG2 viability: 4%; DT40 TDP1 CPT: inconclusive

What do the screens show for `CCC(=O)N1CCc2cc(S(=O)(=O)NCCC(=O)N3CCN(c4ccccc4)CC3)ccc21`?
ATXN2 expr inh: -11%; TDP1 cell noCPT: 21µM*; TGFb inhibitor: -4%; S2 tox: inactive; HepG2 viability: 4%; DT40 TDP1 CPT: inconclusive

Results for CCc1ccc(OCC(=O)Nc2ccc3c(c2)c2ccccc2n3CC)c(Br)c1 ?
ATXN2 expr inh: -1%; TDP1 cell noCPT: inconclusive; TGFb inhibitor: 1%; S2 tox: inactive; HepG2 viability: 12%; DT40 TDP1 CPT: inconclusive

Results for Cc1cc(C)c2sc(N3CCN(C(=O)C4CC4)CC3)nc2c1 ?
ATXN2 expr inh: -5%; TDP1 cell noCPT: 18µM*; TGFb inhibitor: -47%; S2 tox: inactive; HepG2 viability: -29%; DT40 TDP1 CPT: 29µM*

Results for Cc1ccc(OCC(=O)N2CCN(C(=O)Cc3ccccc3)CC2)cc1 ?
ATXN2 expr inh: -16%; TDP1 cell noCPT: -14%; TGFb inhibitor: 5%; S2 tox: inactive; HepG2 viability: 1%; DT40 TDP1 CPT: -9%

What do the screens show for `CCCCCn1c(CCCNC(=O)c2ccccc2)nc2ccccc21`?
ATXN2 expr inh: inconclusive; TDP1 cell noCPT: 21µM*; TGFb inhibitor: inconclusive; S2 tox: inconclusive; HepG2 viability: -31%; DT40 TDP1 CPT: 23µM*

Results for O=[N+]([O-])c1ccc(Sc2nnnn2-c2ccccc2)c(Cl)c1 ?
ATXN2 expr inh: 6%; TDP1 cell noCPT: 21µM*; TGFb inhibitor: -25%; S2 tox: inactive; HepG2 viability: -95%; DT40 TDP1 CPT: inconclusive

What do the screens show for `COc1c(Cl)cc(C(=O)Nc2cc(-c3nc4ccccc4[nH]3)ccc2C)cc1Cl`?
ATXN2 expr inh: inconclusive; TDP1 cell noCPT: inconclusive; TGFb inhibitor: inconclusive; S2 tox: 10µM*; HepG2 viability: -37%; DT40 TDP1 CPT: inconclusive

What do the screens show for `O=S(=O)(c1ccc(Cl)cc1)N1CCCc2ccccc21`?
ATXN2 expr inh: 7%; TDP1 cell noCPT: -25%; TGFb inhibitor: -18%; S2 tox: inactive; HepG2 viability: -13%; DT40 TDP1 CPT: -21%

What do the screens show for `C[C@H](CO)N1C[C@H](C)[C@@H](CN(C)S(=O)(=O)c2cccs2)Oc2c(NC(=O)CCC(F)(F)F)cccc2C1=O`?
ATXN2 expr inh: -2%; TDP1 cell noCPT: -8%; TGFb inhibitor: 12%; S2 tox: inactive; HepG2 viability: -4%; DT40 TDP1 CPT: -26%

How did CC(NC(=O)C1CCN(S(=O)(=O)c2cc([N+](=O)[O-])ccc2Cl)CC1)c1ccccc1 (stereo not given) do in these assays?
ATXN2 expr inh: -1%; TDP1 cell noCPT: inconclusive; TGFb inhibitor: 4%; S2 tox: inactive; HepG2 viability: 5%; DT40 TDP1 CPT: inconclusive

How did CCCCOc1ccc(Cn2c(=O)oc3ccc(C)cc32)cc1 do in these assays?
ATXN2 expr inh: 6%; TDP1 cell noCPT: inconclusive; TGFb inhibitor: 3%; S2 tox: inactive; HepG2 viability: -10%; DT40 TDP1 CPT: inconclusive

How did Cc1ccc(-n2c(NN)nc3ccccc3c2=O)c(C)c1 do in these assays?
ATXN2 expr inh: -17%; TDP1 cell noCPT: inconclusive; TGFb inhibitor: -18%; S2 tox: inactive; HepG2 viability: -6%; DT40 TDP1 CPT: inconclusive

What do the screens show for `CC(=O)N1CCC(C(=O)OCc2ccccc2F)(c2ccccc2)CC1`?
ATXN2 expr inh: -9%; TDP1 cell noCPT: 21µM*; TGFb inhibitor: 4%; S2 tox: inactive; HepG2 viability: 9%; DT40 TDP1 CPT: inconclusive

Results for Cc1c(OCC(=O)NCCN2CCOCC2)ccc2c(-c3ccccc3)cc(=O)oc12 ?
ATXN2 expr inh: 7%; TDP1 cell noCPT: inconclusive; TGFb inhibitor: -3%; S2 tox: inactive; HepG2 viability: -5%; DT40 TDP1 CPT: 7%

How did CCCS(=O)(=O)c1c(S(=O)(=O)CCC)c2cc(CC)ccn2c1C(=O)c1ccc(OC)cc1 do in these assays?
ATXN2 expr inh: -1%; TDP1 cell noCPT: inconclusive; TGFb inhibitor: -1%; S2 tox: inactive; HepG2 viability: 9%; DT40 TDP1 CPT: inconclusive

How did Oc1c(N=NC(=S)Nc2ccccc2F)c2ccccc2n1Cc1ccc(F)cc1 do in these assays?
ATXN2 expr inh: -41%; TDP1 cell noCPT: 2.3µM*; TGFb inhibitor: -24%; S2 tox: inconclusive; HepG2 viability: -21%; DT40 TDP1 CPT: 5.2µM*

How did C=CCN1C(=O)C2(NC(=O)c3ccccc3N2)c2ccccc21 (stereo not given) do in these assays?
ATXN2 expr inh: 49%[11.3 µM]; TDP1 cell noCPT: inconclusive; TGFb inhibitor: -4%; S2 tox: inconclusive; HepG2 viability: 1%; DT40 TDP1 CPT: 18µM*

How did Cc1cnc(-n2ncc(C(=O)N(C)CCc3ccccn3)c2-c2cccs2)nc1-c1ccc(F)cc1 do in these assays?
TDP1 cell noCPT: 12µM*; S2 tox: inactive; DT40 TDP1 CPT: -14%[9.04 µM]

Results for C[C@H]1CN([C@@H](C)CO)C(=O)CCCn2nncc2CO[C@H]1CN(C)C(=O)c1ccncc1 ?
ATXN2 expr inh: 6%; TDP1 cell noCPT: inconclusive; TGFb inhibitor: 10%; S2 tox: inconclusive; HepG2 viability: 1%; DT40 TDP1 CPT: 0%

How did COc1ccc(-n2cc(-c3ccccc3)c3c(Nc4ccc(OC)c(OC)c4)ncnc32)cc1 do in these assays?
TDP1 cell noCPT: inconclusive; TGFb inhibitor: -6%; HepG2 viability: -29%; DT40 TDP1 CPT: inconclusive
